# Source: PubChem BioAssay (NCATS)
# Records with an inconclusive call do not appear. Entries that show only a call come without a potency. Active and inactive are the calls of the source. Unless noted, the call rests on the fitted dose curve; in most records, active means well fitted inhibition curve with a large enough effect; inconclusive means small, poorly fitted or top-dose-only effect; inactive means flat fitted curve, though single readings scatter.
# Assays:
# [1] = qHTS drug screen for cell cycle checkpoint inhibitors in PARPi-resistant BRCA-mutant ovarian cancer cell lines. (AID 1963452; calls by dose curve); conditions: PEO1/OlaR viability, CellTiter-Glo luminescence, 96 h; for Z-AUC: stronger effect = lower value
# How it was run: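 PEO1, PEO4 and PEO1/OlaR ovarian cancer cells, 600 per well, exposed 96 h at 37C to a dilution series. Viability read by CellTiter-Glo luminescence, normalized to DMSO and empty wells; activity summarized as Z-AUC.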
# [2] = qHTS for identification of novel therapeutic agents for treatment of microphthalmiaassociated transcription factor (MiT) renal cell carcinoma (RCC) (AID 1963991; calls by dose curve); conditions: CellTiter-Glo, 48 h; for z-score: stronger effect = lower value
# How it was run: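 Three TFE3-fusion RCC cell lines (UOK109, UOK124, UOK145), 500 cells/well, were exposed to the 1912-compound MIPE 4.0 library for 48 hours at 37 C. Viability was read by CellTiter-Glo luminescence, normalised to DMSO (100%) and empty wells (0%), with 11-concentration curve fits.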
# [3] = qHTS profiling for inhibitors of Plasmodium falciparum proliferation (AID 504749); on all read-outs here: nearly all actives have a fitted effect of over 60% in size; conditions: P. falciparum in erythrocytes, SYBR Green DNA, 72 h; for activity, negative = inhibition: at 28.7 µM (top of the series)
# How it was run: (§1)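 Readout was DNA-dye fluorescence from lysed cultures, ex 485/em 535 nm. Parasitized red cells had grown 72 h with compound; data scaled between 0.29 uM artemisinin and DMSO wells and corrected using vehicle-only plates.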
# 3D7 = test: as above; conditions: P. falciparum in erythrocytes, SYBR Green DNA, 72 h; series mostly up to 28.7 µM
# How it was run: as §1
# AS120 = test: as above; conditions: P. falciparum in erythrocytes, SYBR Green DNA, 72 h; series mostly up to 28.7 µM
# How it was run: as §1
# ATS189 = test: as above; conditions: P. falciparum in erythrocytes, SYBR Green DNA, 72 h; series mostly up to 28.7 µM
# How it was run: as §1
# ATS95 = test: as above; conditions: P. falciparum in erythrocytes, SYBR Green DNA, 72 h; series mostly up to 28.7 µM
# How it was run: as §1
# C2A = test: as above; conditions: P. falciparum in erythrocytes, SYBR Green DNA, 72 h; series mostly up to 28.7 µM
# How it was run: as §1
# CP185 = test: as above; conditions: P. falciparum in erythrocytes, SYBR Green DNA, 72 h; series mostly up to 28.7 µM
# How it was run: as §1
# CP191 = test: as above; conditions: P. falciparum in erythrocytes, SYBR Green DNA, 72 h; series mostly up to 28.7 µM
# How it was run: as §1
# CP192 = test: as above; conditions: P. falciparum in erythrocytes, SYBR Green DNA, 72 h; series mostly up to 28.7 µM
# How it was run: as §1
# CP201 = test: as above; conditions: P. falciparum in erythrocytes, SYBR Green DNA, 72 h; series mostly up to 28.7 µM
# How it was run: as §1
# CP203 = test: as above; conditions: P. falciparum in erythrocytes, SYBR Green DNA, 72 h; series mostly up to 28.7 µM
# How it was run: as §1
# CP211 = test: as above; conditions: P. falciparum in erythrocytes, SYBR Green DNA, 72 h; series mostly up to 28.7 µM
# How it was run: as §1
# CP215 = test: as above; conditions: P. falciparum in erythrocytes, SYBR Green DNA, 72 h; series mostly up to 28.7 µM
# How it was run: as §1
# CP217 = test: as above; conditions: P. falciparum in erythrocytes, SYBR Green DNA, 72 h; series mostly up to 28.7 µM
# How it was run: as §1
# CP237 = test: as above; conditions: P. falciparum in erythrocytes, SYBR Green DNA, 72 h; series mostly up to 28.7 µM
# How it was run: as §1
# 7G8 = test: as above; conditions: P. falciparum in erythrocytes, SYBR Green DNA, 72 h; series mostly up to 28.7 µM
# How it was run: as §1
# AA1029 = test: as above; conditions: P. falciparum in erythrocytes, SYBR Green DNA, 72 h; series mostly up to 28.7 µM
# How it was run: as §1
# CP194 = test: as above; conditions: P. falciparum in erythrocytes, SYBR Green DNA, 72 h; series mostly up to 28.7 µM
# How it was run: as §1
# [4] = measured here: PEO1 parental Z-AUC
# [5] = TFE3-RCC UOK109 viability, measured here: UOK109 Z-AUC
# [6] = TFE3-RCC viability, measured here: UOK124 Z-AUC
# [7] = TFE3-RCC viability, measured here: UOK145 Z-AUC
# Potency means the concentration at half of the fitted maximal effect.
compound,measurement,setting,value
COc1c(N2CCNC(C)C2)c(F)cc2c(=O)c(C(=O)O)cn(C3CC3)c12 (stereo unspecified),Z-AUC,[1],0.833 (inactive)
same,Z-AUC,[1]; [4],0.836
same,Z-AUC,[1]; measured here: PEO4 Z-AUC,0.282
same,z-score,[2]; [5],0.46
same,z-score,[2]; [6],0.931
same,z-score,[2]; [7],0.897
same,"activity, negative = inhibition",[3]; parasite line A,-14.8% (inactive)
same,"activity, negative = inhibition",[3]; parasite line B,-1.5% (inactive)
same,Potency,3D7,inactive
same,Potency,AS120,inactive
same,Potency,ATS189,inactive
same,Potency,ATS95,inactive
same,Potency,C2A,inactive
same,Potency,CP185,inactive
same,Potency,CP191,inactive
same,Potency,CP192,inactive
same,Potency,CP201,inactive
same,Potency,CP203,inactive
same,Potency,CP211,inactive
same,Potency,CP215,inactive
same,Potency,CP217,inactive
same,Potency,CP237,inactive
C#CCN[C@@H]1CCc2ccccc21,Z-AUC,[1],-0.484 (inactive)
same,Z-AUC,[1]; [4],-0.355
same,Z-AUC,[1]; measured here: PEO4 Z-AUC,-0.739
same,z-score,[2]; [5],0.682
same,z-score,[2]; [6],0.222
same,z-score,[2]; [7],0.635
same,"activity, negative = inhibition",[3]; parasite line A,16.7% (inactive)
same,"activity, negative = inhibition",[3]; parasite line B,9.12% (inactive)
same,Potency,3D7,inactive
same,Potency,7G8,inactive
same,Potency,AA1029,inactive
same,Potency,AS120,inactive
same,Potency,ATS189,inactive
same,Potency,ATS95,inactive
same,Potency,C2A,inactive
same,Potency,CP185,inactive
same,Potency,CP191,inactive
same,Potency,CP192,inactive
same,Potency,CP194,inactive
same,Potency,CP201,inactive
same,Potency,CP203,inactive
same,Potency,CP211,inactive
same,Potency,CP215,inactive
same,Potency,CP217,inactive
same,Potency,CP237,inactive
CCOc1cc(N)c(Cl)cc1C(=O)NCC1CN(Cc2ccc(F)cc2)CCO1 (stereo unspecified),Z-AUC,[1],1.79 (inactive)
same,Z-AUC,[1]; [4],1.17
same,Z-AUC,[1]; measured here: PEO4 Z-AUC,1.21
same,z-score,[2]; [5],-0.211
same,z-score,[2]; [6],0.779
same,z-score,[2]; [7],0.352
same,Potency,[3]; parasite line A,2.51 µM (active)
same,Potency,[3]; parasite line B,11.2 µM (active)
same,Potency,7G8,11.2 µM (active)
same,Potency,AA1029,12.6 µM (active)
same,Potency,AS120,8.91 µM (active)
same,Potency,ATS189,5.01 µM (active)
same,Potency,ATS95,10 µM (active)
same,Potency,C2A,11.2 µM (active)
same,Potency,CP185,10 µM (active)
same,Potency,CP191,3.98 µM (active)
same,Potency,CP194,12 µM (active)
same,Potency,CP211,12 µM (active)
same,Potency,CP215,10.7 µM (active)
same,Potency,CP217,4.47 µM (active)
same,Potency,CP237,11.2 µM (active)
Cc1nnc(C(=O)NC(C)(C)c2nc(C(=O)NCc3ccc(F)cc3)c(O)c(=O)n2C)o1,Z-AUC,[1],-0.384 (inactive)
same,Z-AUC,[1]; [4],-0.195
same,Z-AUC,[1]; measured here: PEO4 Z-AUC,-0.396
same,z-score,[2]; [5],0.782
same,z-score,[2]; [6],0.249
same,z-score,[2]; [7],1.94
Nc1nc(N)nc(-c2cc(Cl)ccc2Cl)n1,Z-AUC,[1],0.87 (inactive)
same,Z-AUC,[1]; [4],0.667
same,Z-AUC,[1]; measured here: PEO4 Z-AUC,0.862
same,z-score,[2]; [5],0.0738
same,z-score,[2]; [6],0.434
same,z-score,[2]; [7],0.276
same,"activity, negative = inhibition",[3]; parasite line A,-9.21% (inactive)
same,"activity, negative = inhibition",[3]; parasite line B,-1.76% (inactive)
same,Potency,3D7,inactive
same,Potency,7G8,inactive
same,Potency,AA1029,inactive
same,Potency,AS120,inactive
same,Potency,ATS189,inactive
same,Potency,ATS95,inactive
same,Potency,C2A,inactive
same,Potency,CP185,inactive
same,Potency,CP191,inactive
same,Potency,CP192,inactive
same,Potency,CP194,inactive
same,Potency,CP201,inactive
same,Potency,CP203,inactive
same,Potency,CP211,inactive
same,Potency,CP215,inactive
same,Potency,CP217,inactive
same,Potency,CP237,inactive
CC(C)C[C@H](NC(=O)[C@H](CCc1ccccc1)NC(=O)CN1CCOCC1)C(=O)N[C@@H](Cc1ccccc1)C(=O)N[C@@H](CC(C)C)C(=O)[C@@]1(C)CO1,Potency,[1],0.0098 µM (active)
same,Z-AUC,[1]; [4],-3.02
same,Z-AUC,[1]; measured here: PEO4 Z-AUC,-2.77
same,Potency,"[2]; TFE3-RCC UOK109 viability, active = Z-AUC below -0.8 in all three lines",1.48 µM (active)
same,z-score,[2]; [5],-1.85
same,z-score,[2]; [6],-2.71
same,z-score,[2]; [7],-3.3
NCCCC(O)(P(=O)(O)O)P(=O)(O)O,Z-AUC,[1],0.983 (inactive)
same,Z-AUC,[1]; [4],0.814
same,Z-AUC,[1]; measured here: PEO4 Z-AUC,0.863
same,z-score,[2]; [5],0.263
same,z-score,[2]; [6],0.663
same,z-score,[2]; [7],0.216
same,"activity, negative = inhibition",[3]; parasite line A,5.33% (inactive)
same,"activity, negative = inhibition",[3]; parasite line B,1.25% (inactive)
same,Potency,3D7,inactive
same,Potency,7G8,inactive
same,Potency,AA1029,inactive
same,Potency,AS120,inactive
same,Potency,ATS189,inactive
same,Potency,ATS95,inactive
same,Potency,C2A,inactive
same,Potency,CP185,inactive
same,Potency,CP191,inactive
same,Potency,CP192,inactive
same,Potency,CP194,inactive
same,Potency,CP201,inactive
same,Potency,CP203,inactive
same,Potency,CP211,inactive
same,Potency,CP215,inactive
same,Potency,CP217,inactive
same,Potency,CP237,inactive
CN(CCOc1ccc(CC2SC(=O)NC2=O)cc1)c1ccccn1 (stereo unspecified),Z-AUC,[1],0.844 (inactive)
same,Z-AUC,[1]; [4],0.498
same,Z-AUC,[1]; measured here: PEO4 Z-AUC,0.826
same,z-score,[2]; [5],1.36
same,z-score,[2]; [6],0.588
same,z-score,[2]; [7],0.764
same,"activity, negative = inhibition",[3]; parasite line A,-1.7% (inactive)
same,"activity, negative = inhibition",[3]; parasite line B,-10% (inactive)
same,Potency,3D7,inactive
same,Potency,7G8,inactive
same,Potency,AA1029,inactive
same,Potency,AS120,inactive
same,Potency,ATS189,inactive
same,Potency,ATS95,inactive
same,Potency,C2A,inactive
same,Potency,CP185,inactive
same,Potency,CP191,inactive
same,Potency,CP192,inactive
same,Potency,CP194,inactive
same,Potency,CP201,inactive
same,Potency,CP203,inactive
same,Potency,CP211,inactive
same,Potency,CP215,inactive
same,Potency,CP217,inactive
same,Potency,CP237,inactive
O=S(=O)(O)CCS,Z-AUC,[1],0.603 (inactive)
same,Z-AUC,[1]; [4],1.56
same,Z-AUC,[1]; measured here: PEO4 Z-AUC,1.53
same,z-score,[2]; [5],-0.566
same,z-score,[2]; [6],1.05
same,z-score,[2]; [7],-0.757
same,"activity, negative = inhibition",[3]; parasite line A,8.7% (inactive)
same,"activity, negative = inhibition",[3]; parasite line B,5.78% (inactive)
same,Potency,3D7,inactive
same,Potency,7G8,inactive
same,Potency,AA1029,inactive
same,Potency,AS120,inactive
same,Potency,ATS189,inactive
same,Potency,ATS95,inactive
same,Potency,C2A,inactive
same,Potency,CP185,inactive
same,Potency,CP191,inactive
same,Potency,CP192,inactive
same,Potency,CP194,inactive
same,Potency,CP201,inactive
same,Potency,CP203,inactive
same,Potency,CP211,inactive
same,Potency,CP215,inactive
same,Potency,CP217,inactive
same,Potency,CP237,inactive
CCOCC(O)COc1ccc(NC(=O)CC[S+](C)C)cc1 (stereo unspecified),Z-AUC,[1],0.72 (inactive)
same,Z-AUC,[1]; [4],0.893
same,Z-AUC,[1]; measured here: PEO4 Z-AUC,1.15
same,z-score,[2]; [5],0.123
same,z-score,[2]; [6],0.296
same,z-score,[2]; [7],0.104
same,"activity, negative = inhibition",[3]; parasite line A,8.74% (inactive)
same,"activity, negative = inhibition",[3]; parasite line B,4.77% (inactive)
same,Potency,3D7,inactive
same,Potency,7G8,inactive
same,Potency,AA1029,inactive
same,Potency,AS120,inactive
same,Potency,ATS189,inactive
same,Potency,ATS95,inactive
same,Potency,C2A,inactive
same,Potency,CP185,inactive
same,Potency,CP191,inactive
same,Potency,CP192,inactive
same,Potency,CP194,inactive
same,Potency,CP201,inactive
same,Potency,CP203,inactive
same,Potency,CP211,inactive
same,Potency,CP215,inactive
same,Potency,CP217,inactive
same,Potency,CP237,inactive
